# Assay outcomes deposited in PubChem BioAssay by National Center for Advancing Translational Sciences (NCATS).
# TDP1 block = inhibitors of human tyrosyl-DNA phosphodiesterase TDP1; recombinant TDP1, AlphaScreen DNA substrate cleavage; Potency, µM (top dose mostly 130 µM), without a hit: top-dose activity change, negative = inhibition, most hits filed as inhibitors; 350,000 compounds, 0.28% hits; AID 485290; also: nearly all actives have a fitted effect of over 40% in size
# Target sequence (Q9NUW8 whole entry, looked up): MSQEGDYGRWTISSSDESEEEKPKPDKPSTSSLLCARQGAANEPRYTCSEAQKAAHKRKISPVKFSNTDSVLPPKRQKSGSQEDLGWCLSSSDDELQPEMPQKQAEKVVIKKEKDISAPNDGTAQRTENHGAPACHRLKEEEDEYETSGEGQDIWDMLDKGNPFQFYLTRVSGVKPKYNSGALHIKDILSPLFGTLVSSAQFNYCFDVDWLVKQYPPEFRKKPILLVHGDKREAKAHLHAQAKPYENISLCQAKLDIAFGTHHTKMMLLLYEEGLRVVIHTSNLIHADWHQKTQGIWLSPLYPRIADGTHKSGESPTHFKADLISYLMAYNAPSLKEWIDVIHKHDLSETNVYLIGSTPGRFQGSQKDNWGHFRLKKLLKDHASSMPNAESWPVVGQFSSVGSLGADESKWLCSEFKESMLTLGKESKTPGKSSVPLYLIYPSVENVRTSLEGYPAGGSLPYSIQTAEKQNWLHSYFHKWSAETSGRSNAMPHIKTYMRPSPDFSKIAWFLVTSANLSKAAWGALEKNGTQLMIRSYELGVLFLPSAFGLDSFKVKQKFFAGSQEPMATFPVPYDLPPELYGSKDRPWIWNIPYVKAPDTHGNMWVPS
#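 Enzyme-compound mixtures sat 15 min at room temperature, followed by a 5 min reaction with 15 nM final substrate and 10 min with AlphaScreen beads. Recombinant human Tdp1 was used at 1 nM final.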
# DT40 TDP1 no CPT = qHTS for Inhibitors of human tyrosyl-DNA phosphodiesterase 1 (TDP1): qHTS in cells in absence of CPT | Potency, µM (top dose mostly 46.2 µM), for inactives: at the top dose activity change, negative = growth inhibition, actives largely listed as inhibitors | DT40 Tdp1-/- hTDP1 cells, no CPT, ATP luminescence, 48 h | 420,000 compounds, 15% hits | AID 686978, 2013; also: nearly all actives have a fitted effect of over 55% in size
#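 Chicken DT40 Tdp1-/- cells stably complemented with human TDP1 were seeded at 400 cells/well with DMSO in place of 20 nM camptothecin. After compound pinning, cells grew at least 48 hr at 37 °C; viability read by CellTiter-Glo luminescence.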
# DT40 TDP1 CPT = growth inhibition of DT40 Tdp1-/-;hTDP1 cells with camptothecin (screen for TDP1 inhibitors); 420,000 compounds, 12% hits; Potency, µM (doses to about 46.2 µM), for inactives: at the top dose activity change, negative = growth inhibition, usual class: inhibitors; chicken DT40 Tdp1-/-;hTDP1 cells + 20 nM CPT, ATP luminescence, 48 h; AID 686979; also: nearly all actives have a fitted effect of over 55% in size
#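 Chicken DT40 Tdp1-/- cells complemented with human TDP1, 400 cells/well, exposed to compounds plus 20 nM camptothecin for at least 48 h at 37 C; viability read as ATP content by CellTiter-Glo luminescence.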
# RORg inh = inhibitors of mouse ROR gamma transcriptional activity; 310,000 compounds, 5.4% hits; Drosophila S2 Gal4-RORgamma UAS-luciferase reporter, 20 h; P51450; AID 2551; Potency, µM (doses to about 53.6 µM), inactives show at the highest dose activity change, negative = inhibition, most hits filed as inhibitors; also: nearly all actives have a fitted effect of over 60% in size
#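 Schneider cells (Drosophila), stable Gal4 DBD–ROR gamma + UAS-luc; 1 hr cmpd preincubation; Cu2+ induction 700 uM final; 20 hr ambient; luminescence.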
# Gal4-VP16 FLuc = Gal4-VP16 reporter inhibition counter-screen | Drosophila S2 Gal4-VP16 UAS-luciferase, luminescence, 20 h | Potency, µM (titrated, usually from 53.6 µM), for the others: at the top dose activity, negative = inhibition, actives largely listed as inhibitors | 310,000 compounds, 3.5% hits | AID 2546;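 also: Gal4-VP16 expression switched on by copper sulfate through the metallothionein promoter; nearly all actives have a fitted effect of over 50% in size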
# Starred values were filed as active, the others as inactive; ? = inconclusive; · = not tested or not shown; [ ] = dose if it differs, or a comment. This is a sample that favours compounds with a hit; in the whole collection about 19% have one here. Calls follow the shape of the dose curve; as a rule, active = well fitted curve in the direction sought with a large enough effect; inconclusive = small, poorly fitted or top-dose-only effect, or another doubt; inactive = no such curve, though single readings can be large; an effect the other way counts as inactive or inconclusive. % is scaled to controls: 0 for no effect and ±100 for the full control effect; potency is read from the fitted curve at half-maximal effect.
SMILES,TDP1 block,DT40 TDP1 no CPT,DT40 TDP1 CPT,RORg inh,Gal4-VP16 FLuc
Cc1cc(NC(=O)C(C)C)cc(-c2nc3ncccc3o2)c1O,2%,13µM*,?,·,·
Cc1cc(N2C(=O)C3CC=CCC3C2=O)no1 (stereo not given),2%,-7%,6%,-1%,-1%
CC(C)(C)c1cc(CCC(=O)NNC(=O)c2ccco2)cc(C(C)(C)C)c1O,3%,?,-8%,18%,2%
Cc1cc(C)c(O)c(N)c1,2%,·,·,-17%,-8%
N#Cc1cc(-c2ccccc2)nc(Oc2ccccc2)n1,-1%,18µM*,?,-1%,8%
COc1ccc(CNC(=S)Nc2ccccc2)cc1,4%,-6%,19%,7.1µM*,10µM*
O=C(Cc1c(F)cccc1Cl)N1CCN(S(=O)(=O)c2cccs2)CC1,0%,-1%,-2%,·,·
Cc1ccc(N=C2CCCCCN2C)c(C#N)c1,6%,-10%,-12%,-15%,-15%
O=C(c1cc(-c2ccco2)nn1-c1cccc(Cl)c1)N1CCCCC1,-11%,16µM*,16µM*,?,?
O=c1c(-c2cc(-c3ccc(Cl)cc3)nc3c2COc2ccccc2-3)coc2ccccc12,6%,-6%,-24%,·,·
Cc1ccc(-c2nnc(N3CCOCC3)c3ccccc23)cc1S(N)(=O)=O,·,-2%,-13%,·,·
CCOC(=O)[C@]12CCCC=C1N(Cc1ccccc1)C(=O)[C@H](CC(=O)N1CCOCC1)C2,·,7%,12%,·,·
CCOC(=O)N1CCN(CC(O)COc2ccccc2C(C)(C)C)CC1 (stereo not given),3%,18µM*,?,14%,-7%
CCc1nc2ccc(C(=O)Nc3cccc(OCC(=O)N(C)C)c3)cn2c1N(CC)CCOC,·,16µM*,16µM*,·,·
O=C(NCc1ccccc1Cl)C1CCN(C(=O)c2ccc(F)cc2)CC1,·,?,-25%,·,·
O=S(=O)(c1ccccc1)n1nc(-c2ccccc2)nc1NCc1ccc(Cl)cc1,-2%,·,·,·,·
O=C(NCC(=O)N(c1ccccc1)C(C(=O)NC1CCCC1)c1ccncc1)c1ccco1 (stereo not given),·,2%,3%,·,·
Cc1c(C)c2ccc(OCC(=O)N3CCC(C(=O)O)CC3)cc2oc1=O,·,9%,1%,-35%,-24%
CCOCCCNCc1ccc(OC)c(OC)c1,-5%,4%,-1%,1%,-7%
COc1ccc(-c2nnc(-c3ccccc3O)o2)cc1,·,10µM*,?,?,13µM*
O=C(NC(=O)N1CCN(c2ccc([N+](=O)[O-])cn2)CC1)c1ccccc1F,·,9.2µM*,?,2%,-2%
Cc1ccc2nc(N(CCCN(C)C)C(=O)c3ccc(Br)s3)sc2c1,-2%,23µM*,?,11%,-10%
OCCC1CN(Cc2nc3c(s2)CCCC3)CCN1CCc1ccccc1 (stereo not given),·,-29%,?,-5%,-4%
COc1ccc(NC(=O)N2CCCC2C(=O)Nc2ccc(C)cc2C)cc1 (stereo not given),11%,-17%,-2%,0%,-4%
O=C(O)COn1c(-c2ccc(Cl)cc2)nc2ccc(Cl)cc21,2%,12%,3%,1%,0%
SMILES,TDP1 block,DT40 TDP1 no CPT,DT40 TDP1 CPT,RORg inh,Gal4-VP16 FLuc
NC(=S)Cc1ccc(Cl)cc1Cl,·,5%,6%,?,?
CCOC(=O)C1CCCN(C(=O)c2ccc3nc(-c4ccc(OC)c(OC)c4)c(-c4ccc(OC)c(OC)c4)nc3c2)C1 (stereo not given),0%,?,29µM*,-5%,-5%
O=C1COc2ccc(-c3cc(-c4ccccc4)c4c(n3)-c3ccccc3OC4)cc2N1,8%,9.2µM*,13µM*,·,·
COc1ccc(-c2cc(C(=O)NC(C)c3ccccn3)c3ccccc3n2)cc1OC (stereo not given),-1%,21µM*,23µM*,·,·
CCc1ccc(CNC(=O)c2cccc(-n3c(C)nc4cccnc43)c2)cc1,6%,16µM*,13µM*,·,·
O=C(CSc1nnc(-c2ccccc2Cl)o1)N1CCCc2ccccc21,2%,16µM*,?,·,·
Cc1cccc(CCNC(=O)C2CCN(c3ncnc4c3nc3n4CCCCC3)CC2)c1,1%,4%,3%,·,·
CCCOc1ccc(C2c3c(oc4ccc(F)cc4c3=O)C(=O)N2CCc2ccc(OC)cc2)cc1 (stereo not given),2%,-28%,1%,·,·
O=C(COc1ccc(Cl)cc1Cl)Nc1ccccc1NS(=O)(=O)c1cccs1,-5%,-28%,-37%,13%,-6%[10 µM]
COCCNc1nc(Nc2ccc(C)cc2C)c2sccc2n1,·,1.5µM*,1.8µM*,·,·
CCCn1ncc(C(=O)NC2CCCN(Cc3ccc(Cl)cc3)C2)c1C (stereo not given),1%,-26%,?,0%,-7%
N#Cc1cccc(Cn2cc(C(F)(F)F)ccc2=O)c1,3%,-1%,9%,-1%,-6%
CCOc1ccc2nc(N(Cc3cccnc3)C(=O)c3ccc4c(c3)OCCO4)sc2c1,8%,21µM*,?,·,·
CCSc1nnc(NC(=O)c2nc(S(=O)(=O)Cc3ccc(F)cc3)ncc2Cl)s1,4%,10µM*,13µM*,?,11µM*
O=C(/C=C/c1ccccc1)NC(NC(=S)Nc1ccc(Cl)cc1)C(Cl)(Cl)Cl (stereo not given),2%,5.2µM*,16µM*,?,10µM*
Cc1c(C)c2ccc(OCC(=O)N3CCOCC3)c(C)c2oc1=O,5%,-16%,-9%,11%,1%[10 µM]
Cc1ncc(CO)c(/C=N/NC(=O)c2ccc(Br)cc2)c1O,5%,·,·,11µM*,?
O=C(N/N=C/c1ccc(Sc2ccccn2)o1)c1cc2ccccc2cc1O,8%,-3%,-4%,16µM*,19%[0.365 µM]
CC12CCC(=O)N1C(C(=O)NCCN1C(=O)S/C(=C\c3ccccc3Cl)C1=O)CS2 (stereo not given),2%,?,-25%,·,·
O=C(/C=C/NNC(=O)c1cccc(Br)c1)c1cccc(Br)c1,7%,?,?,18%,-6%
CCc1nc(OCC(=O)c2ccccc2)c(C#N)c2c1COC(C)(C)C2,-1%,18µM*,?,-10%,0%
CC1C(=O)N(Cc2cn(Cc3ccco3)nn2)CCS(=O)(=O)N1Cc1ccc(-c2ccncc2)cc1 (stereo not given),·,21µM*,?,·,·
COc1ccc(NC(=S)Nc2cc(C)cc(C)n2)cc1OC,5%,-23%,-1%,46%,?
